From PubChem BioAssay AID1259417 (TB Discovery Research, Infectious Disease Research Institute, 2018)
Among all 1,100 compounds or so, about 760 (69%) were called active. No rule for the calls is given here. The set was probably picked from earlier hits. The list shows a part of the results.

Test: M. tuberculosis growth inhibition, HTS (AID 1259417);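 also: bacteria grown with compound for 5 days at 37 °C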
Settings: stronger effect = higher value, concentration not given here
[1] = M. tuberculosis DsRed fluorescence growth inhibition
[2] = M. tuberculosis growth inhibition

Row | SMILES | inhibition [1] | inhibition [2] [%]
1 | CCCS(=O)(=O)c1nnnn1-c1cccc(OC)c1 | 101% (active) | 100
2 | COc1ccccc1NC(=O)CSc1nc2cc3ccccc3cc2[nH]1 | -0.285% (inactive) | -21.7
3 | O=C1C(Cl)=C(Nc2ccccc2O)C(=O)N1c1ccccc1 | 96% (active) | 94.9
4 | CCc1nnc(NC(=O)c2cc3ccccc3oc2=O)s1 | 1% (active) | 47
5 | Cc1ccc(NC(=O)CC2COc3ccccc3O2)cc1Cl (centres undefined) | 2.96% (inactive) | -10.1
6 | O=C(Nc1nnc(-c2cc(Cl)ccc2Cl)o1)c1ccc(Cl)s1 | -4.8% (inactive) | -10.4
7 | O=C(Nc1nnc(-c2cccs2)o1)c1cccc(C(F)(F)F)c1 | 1.3% (inactive) | 6.76
8 | C=CCc1cc(Cl)ccc1OCCCCn1ccnc1 | 100% (active) | 100
9 | Cc1ccc(CSc2nnc(CCCCCNC(=O)OC(C)(C)C)o2)cc1 | 30.6% (active) | 36.2
10 | Cc1ccc(C)c(-c2nnc(NC(=O)C(C)C)o2)c1 | 67% (active) | 78.6
11 | Cc1ccc2c(c1)c(-c1ccccc1)c(-c1ccccc1)n2CC(O)CN1CCN(CCO)CC1 (centres undefined) | 23.8% (inactive) | 13.1
12 | c1c2c(cc3sc(N4CCCC4)nc13)OCO2 | 100% (active) | 99.8
13 | c1ccc2c(NCCc3c[nH]c4ccccc34)c3ccccc3nc2c1 | 27.2% (active) | 59.7
14 | COC(=O)c1c(NC(=O)c2cc(OC)cc(OC)c2)sc2c1C(C(=O)OC)CC2 (centres undefined) | -0.558% (inactive) | -13.8
15 | CC(C)COc1ccc(-c2nn(-c3ccccc3)cc2C(=O)Nc2nccs2)cc1 | 2.38% (inactive) | -24.1
16 | COc1cccc(NC(=O)c2c(NC(=O)c3cccc(C)c3)sc3c2CCC3)c1 | -1.15% (inactive) | -10.7
17 | Cc1ccc(C)c(OCC(=O)Nc2ccc(C(=O)OC(C)C)cc2)c1C | 8.22% (inactive) | -22.5
18 | CC(C)N=c1cc2n(-c3ccc(Cl)cc3)c3ccccc3nc-2cc1Nc1ccc(Cl)cc1 | 100% (active) | 99.5
19 | Cc1c(OC(=O)c2ccccc2Cl)ccc2c1CCCC2 | 7.92% (inactive) | 16.4
20 | COc1cccc(OCC(=O)c2ccc(Br)cc2)c1 | -3.18% (inactive) | -10.7
21 | Cc1ccc(C)c(-c2nnc(NC(=O)C3CC3)o2)c1 | 51.8% (active) | 83.4
22 | Cc1ccc(-c2c[n+](CC(=O)Nc3nc(-c4ccc(F)cc4)cs3)c3n2CCC3)cc1 | 15.8% (inactive) | 14.8
23 | COc1cc(/C=C/c2ccc3c([N+](=O)[O-])cccc3n2)ccc1OCC(=O)O | 89.6% (active) | 92.7

Row | SMILES | inhibition [1] | inhibition [2] [%]
24 | O=C(c1ccccc1)c1ccc(OCC(O)Cn2cnc3ccccc32)cc1 (centres undefined) | -0.545% (inactive) | -3.24
25 | CCOC(=O)CSc1ncc(-c2cccc(Cl)c2)cn1 | 15% (active) | 70.5
26 | COC(=O)CN1C(c2ccc(OC)cc2)=Nc2ccc(Cl)cc2C1c1ccccc1 (centres undefined) | 52.5% (active) | 79.3
27 | O=C(NCc1ccc2c(c1)OCO2)c1cnn2c1NC(c1cccs1)CC2C(F)(F)F (centres undefined) | 100% (active) | 94.1
28 | Cc1cccc(C(=O)Nc2nc3ccccc3[nH]2)c1 | 36.9% (active) | 35.3
29 | Clc1ccc(OCCCNCc2ccccc2)c2ccccc12 | -2.3% (inactive) | -30
30 | Clc1cccc(Nc2nc(NCc3ccco3)c3ccccc3n2)c1 | 41.8% (active) | 5.69
31 | Cc1ccc(-c2[nH]c3ccccc3c2SCCNC(=O)c2cc3ccccc3oc2=O)cc1 | -0.558% (inactive) | -17.6
32 | Cc1cc(C)n(C(=O)c2ccc([N+](=O)[O-])cc2[N+](=O)[O-])n1 | 0.918% (inactive) | -7.93
33 | O=C(NCc1ccco1)c1cnn2c1NC(c1ccc(Br)cc1)CC2C(F)(F)F (centres undefined) | 38.9% (active) | 15.1
34 | N#CCCN(Cc1ccccc1)C(=S)NC(=O)c1ccccc1 | -2.05% (inactive) | 0.14
35 | Clc1ccc(OCCCCCn2ccnc2)c(Cl)c1 | 100% (active) | 99.3
36 | O=C(Nc1ccc(Cl)cc1C(F)(F)F)c1ccc([N+](=O)[O-])o1 | 60.7% (active) | 58.1
37 | CN1CCN(C(=S)NC(=O)c2ccc(-c3ccccc3)cc2)CC1 | 0.913% (inactive) | -8
38 | COC(=O)COc1ccc(NC(=O)COc2ccc(C(C)(C)C)cc2)cc1 | 98.8% (active) | 99.4
39 | COC(=O)C(C)Oc1ccc2c(=O)c(-c3ccc(Br)cc3)c(C)oc2c1 (centres undefined) | 32.6% (active) | 92.3
40 | COc1ccc(-c2csc(-c3ccc(OC)c(OC)c3)n2)cc1C | 1.2% (inactive) | -8.81
41 | CCn1cc(C(=O)O)c(=O)c2cc(F)c(N3CCN(C(=S)Nc4cc(C(F)(F)F)ccc4Cl)CC3)cc21 | 47.9% (active) | 61.9
42 | O=C(NCCc1ccc(F)cc1)NC12CC3CC(CC(C3)C1)C2 | 100% (active) | 96.2
43 | N#Cc1ccccc1NC(=O)CSc1nc2cc3ccccc3cc2[nH]1 | 2.65% (inactive) | 10.4
44 | CCN(CC)c1ccc(NC(=O)c2cnccn2)cc1 | 92.1% (active) | 96.5
45 | COC(=O)c1c(NC(=O)c2c(F)c(F)c(F)c(F)c2F)sc2c1CCC2 | 98.2% (active) | 95.8
46 | CCOC(=O)CNC(=O)CSc1nc(-c2ccccc2)ns1 | 85.8% (active) | 65.5

Row | SMILES | inhibition [1] | inhibition [2] [%]
47 | Cc1nnc(NC(=O)c2ccc3ccccc3c2)o1 | 98.3% (active) | 99.1
48 | O=C(C1CCN(c2nnc(-n3cccc3)s2)CC1)N1CCN(c2cccc(C(F)(F)F)c2)CC1 | 68.1% (active) | 27.8
49 | Cc1ccccc1C(=O)Nc1sc2c(c1C(=O)N1CCN(Cc3ccccc3)CC1)CCCCC2 | -0.558% (inactive) | -12.1
50 | COc1ccc(-c2c(C)oc3cc(OCC(=O)OC(C)C)ccc3c2=O)cc1OC | 13.8% (active) | 67.7
51 | Cc1ccc(-n2c(=O)oc3ccc(Cl)cc3c2=O)cc1Cl | 100% (active) | 101
52 | O=C(Nc1nc(-c2ccccc2)c(-c2ccccc2)o1)c1ccc(F)cc1 | 93.6% (active) | 93.3
53 | Cc1ccc(C)c(-c2nnc(NC(=O)c3ccc([N+](=O)[O-])s3)o2)c1 | 98.9% (active) | 97.4
54 | O=C(NCCC12CC3CC(CC(C3)C1)C2)c1ccc(Br)cc1 | 98.8% (active) | 94.1
55 | N#Cc1ccc(NC(=O)CSc2ccc(Br)cc2)cc1 | 8.52% (active) | 46.8
56 | COC(=O)c1ccc(CSc2nnc(-c3ccncc3)o2)o1 | 14.3% (active) | 39.6
57 | COC(=O)COc1cccc(NC(=O)c2cccc(C)c2)c1 | 14.1% (active) | 40.2
58 | CSc1nc2nc3c(c(=O)n2[nH]1)CCCC3 | 23.8% (active) | 41.7
59 | Cc1ccc(C)c(-c2nnc(NC(=O)C3COc4ccccc4O3)o2)c1 (centres undefined) | 66.1% (active) | 90
60 | CCc1nc2ccccc2n1CCCOc1ccccc1 | 100% (active) | 101
61 | Cc1ccc(-c2ccc(OCC(=O)OCc3ccccc3)cc2)cc1 | 53.2% (active) | 82.9
62 | CCOc1cc(CNC(C)C23CC4CC(CC(C4)C2)C3)cc(Cl)c1OCC(=O)NC(C)(C)C (centres undefined) | 99.2% (active) | 98.2
63 | CCOC(=O)COc1ccc2ccccc2c1C=C(C)[N+](=O)[O-] | 24% (inactive) | 10.8
64 | CCOC(=O)COc1cc2c3c(c(=O)oc2cc1C)CCCC3 | 43% (active) | 89.3
65 | COC(=O)c1c(NC(=O)c2c(F)c(F)c(F)c(F)c2F)sc2c1CCCCC2 | 97.4% (active) | 93
66 | Clc1ccc(OCCCCn2ccnc2)cc1Cl | 100% (active) | 99.3
67 | CCOC(=O)C(C)Sc1ncc(-c2ccc(Cl)cc2)cn1 (centres undefined) | 4.78% (active) | 45.6
68 | CCCCOc1cccc(C(=O)Nc2nnc(-c3ccc(C)cc3C)o2)c1 | 92.2% (active) | 77.5
69 | Clc1cc(Br)ccc1OCCCCn1ccnc1 | 99.4% (active) | 99.4

Row | SMILES | inhibition [1] | inhibition [2] [%]
70 | Cc1c(Cl)ccc(OCCCN2CCCC(C)C2)c1C (centres undefined) | 99.2% (active) | 92.6
71 | O=C(Nc1nc2c(Cl)cccc2s1)c1ccc([N+](=O)[O-])o1 | -3.76% (inactive) | 28.2
72 | c1ccc2cc3nc4c(ccc5ccccc54)nc3cc2c1 | 97.7% (active) | 99
73 | Cc1ccc(-c2nnc(NC(=O)c3cc4ccccc4oc3=O)o2)c(C)c1 | 80.8% (active) | 88.6
74 | COC(=O)c1sc(NC(=O)c2c(F)c(F)c(F)c(F)c2F)c(C(N)=O)c1C | 98.6% (active) | 96.9
75 | O=C(OCC#CCSc1nnc(-c2ccc(Br)cc2)o1)c1cccs1 | 33.6% (active) | 31.6
76 | O=C(CNCCN1CCOCC1)Nc1sc2c(c1C(=O)Nc1ccccc1)CCC2 | 100% (active) | 100
77 | O=C1Nc2ccccc2/C1=N/N=C/C1=C(N2CCOCC2)C(=C\c2ccccc2)/CC1 | -1.05% (inactive) | -11.8
78 | Cc1cc(Nc2ccc(Cl)cc2)nc(NCc2ccccc2)n1 | 87.7% (active) | 79.9
79 | Nc1ccccc1NCCOc1ccccc1 | 98.3% (active) | 98.7
80 | CCCCC(=O)Nc1nnc(-c2ccc(Br)cc2)o1 | 5.72% (inactive) | 15.5
81 | Cc1ccc2sc(N(CCCn3ccnc3)C(=O)c3ccco3)nc2c1C | 98.6% (active) | 98.1
82 | O=c1c2cc(Cl)ccc2oc2nc3n(c(=O)c12)CCCS3 | 99.1% (active) | 98.2
83 | Cc1ccccc1C(=O)Nc1nnc(-c2ccco2)o1 | 47.6% (active) | 71.5
84 | CCc1cc(I)ccc1NC(=O)c1ccc([N+](=O)[O-])o1 | 98% (active) | 98.3
85 | CCOC(=O)CSCC(=O)Nc1c(C(=O)C2CC2)oc2ccccc12 | 27.6% (active) | 48.3
86 | CCOC(=O)c1c(NC(=O)C2COc3ccccc3O2)sc2c1CC(C)(C)NC2(C)C (centres undefined) | 29.1% (inactive) | -2.75
87 | Cc1cc(C)nc(N=C(N)Nc2cc(Cl)ccc2Oc2ccccc2)n1 | 97.1% (active) | 99.6
88 | Cc1ccc(CSCC(=O)Nc2ccccc2)cc1 | 3.53% (active) | 35.4
89 | O=c1c2ccccc2[nH]c(=S)n1CCCN1CCN(c2cccc(Cl)c2)CC1 | 14.1% (inactive) | -11.2
90 | Oc1cccc(Nc2nc(NCc3ccccc3)c3ccccc3n2)c1 | -1.72% (inactive) | -16.1
91 | COc1ccccc1NC(=O)CSc1nc(-c2ccccc2)cc(C(F)(F)F)c1C#N | 0.888% (inactive) | 24.8
92 | Cc1ccc(C)c(-c2cc(C(=O)Nc3nccs3)c3ccccc3n2)c1 | -0.261% (inactive) | -26.2
